# According to PubChem BioAssay:
# The source made the active and inactive calls.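 How the source made its calls: active means inhibition above the hit cutoff set in the earlier primary screen (cut at about 27% in these data); inactive means the rest.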
# Molecular target: Protein phosphatase methylesterase 1 (Homo sapiens) (UniProt Q9Y570)
# Test: human PME-1 methylesterase inhibition confirmation – biochemical, fluorescence polarization, FP-Rh probe, triplicate (AID 2171);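 further: 0% = enzyme with DMSO and 100% = wells lacking PME-1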
# Settings: recombinant PME-1, FP-Rh probe fluorescence polarization; at 5.9 µM; stronger effect = higher value
# Chain of Protein phosphatase methylesterase 1 (Homo sapiens) (Q9Y570 whole entry, looked up): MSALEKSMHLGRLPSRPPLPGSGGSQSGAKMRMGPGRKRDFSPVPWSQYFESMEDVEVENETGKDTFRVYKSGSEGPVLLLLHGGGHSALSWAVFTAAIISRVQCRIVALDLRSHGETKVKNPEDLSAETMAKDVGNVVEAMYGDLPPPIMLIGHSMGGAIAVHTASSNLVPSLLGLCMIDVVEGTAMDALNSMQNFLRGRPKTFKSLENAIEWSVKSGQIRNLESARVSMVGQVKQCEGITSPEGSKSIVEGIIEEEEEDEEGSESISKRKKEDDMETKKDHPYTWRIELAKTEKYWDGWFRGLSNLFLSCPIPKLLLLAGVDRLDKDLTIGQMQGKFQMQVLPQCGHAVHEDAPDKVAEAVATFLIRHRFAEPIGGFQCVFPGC
row,Compound,inhibition
1,COc1ccc2ccccc2c1C(O)c1nccn1C (centres undefined),23.1% (inactive)
2,O=[N+]([O-])c1ccccc1/C=C/C=N/Nc1ccc(S(=O)(=O)Nc2ccc(Cl)cc2)cc1[N+](=O)[O-],14.2% (inactive)
3,Oc1ccc(C2Nc3cccc4cccc(c34)N2)c(O)c1,21.4% (inactive)
4,Cc1ccc(N=Nc2c(N)n(-c3ccccc3)[nH]c2=O)cc1,33.1% (active)
5,C/C(=C\c1ccc2c(c1)OCO2)C1Nc2cccc3cccc(c23)N1,28.5% (active)
6,Cc1cc(C(=O)N/N=C/c2cccc([N+](=O)[O-])c2)c(C)n1-c1ccccc1,-3.77% (inactive)
7,Cc1c(C(=O)N/N=C/c2ccc(O)c(Br)c2)sc(N)c1C#N,49.7% (active)
8,COC(=O)N1C(=O)[C@](c2ccccc2)(C(C)C)N1C(=O)OC,23.3% (inactive)
9,O=c1[nH]n2c(=O)c3c([nH]c2c1N=Nc1cccc(Cl)c1)CCCC3,61.8% (active)
10,CC(C)S(=O)(=O)c1csc(NC(=O)Nc2cccc([N+](=O)[O-])c2)c1Cl,-58.5% (inactive)
11,CC1(C)CC(=O)C2=C(C1)N(CCN1CCOCC1)C1=C(C(=O)CC(C)(C)C1)C2c1cccc(F)c1,25.2% (inactive)
12,Cc1cc(C)c2c(N)c(C(=O)NN)sc2n1,10.5% (inactive)
13,Cc1ccc2nsnc2c1NS(=O)(=O)c1c(C)ccc2nsnc12,22.3% (inactive)
14,O=C(Nc1cccc(C(F)(F)F)c1)c1ccc2nc(-c3ccco3)c(-c3ccco3)nc2c1,-3.36% (inactive)
15,CCN1CCc2c(sc(NC(=O)Nc3ccc(Cl)c(Cl)c3)c2C(N)=O)C1,14.2% (inactive)
16,COc1cc(/C=N/NC(=O)C(Cc2c[nH]c3ccccc23)NC(=O)OCc2ccccc2)cc([N+](=O)[O-])c1O (centres undefined),15.4% (inactive)
17,Nc1ccc2nc(-c3cccc(-c4nc5ccc(N)cc5[nH]4)c3)[nH]c2c1,94.1% (active)
18,COc1cc2c(c(OC)c1OC)-c1ccc(NC(=O)c3ccc(F)cc3)c(=O)cc1[C@@H](NC(C)=O)CC2,0.65% (inactive)
19,O=c1cc(-c2ccccc2Cl)oc2c(NS(=O)(=O)c3cc(Cl)cc(Cl)c3O)ccc(O)c12,47.1% (active)
20,COc1cc(NC(=O)c2cc3ccccc3cc2O)c(OC)cc1Cl,9.45% (inactive)

row,Compound,inhibition
1,O=C(NNc1c2ccccc2nc2ccccc12)c1ccc(O)cc1O,65.2% (active)
2,CCOC(=O)c1ccc(Nc2nc(N)c3cc(OC)c(OC)cc3n2)cc1,27.9% (active)
3,COc1cc(/C=N\Nc2nc3ccccc3o2)cc(OC)c1OC,31.4% (active)
4,O=C(Nc1ccc(Nc2ccccc2)cc1)Nc1ccccc1Cl,-2.21% (inactive)
5,O=C(OCCOCCN=C1NS(=O)(=O)c2ccccc21)c1ccccc1Br,5.54% (inactive)
6,COc1ccc(/C=N/NC(=O)c2cc3cc(OC)c(OC)cc3[nH]2)cc1,8.04% (inactive)
7,O=C(O)c1ccc(N/N=C/c2ccc(OC(=O)c3cccc(Cl)c3)cc2)cc1,37% (active)
8,Nc1cc(N)cc(-c2nc3ccccc3[nH]2)c1,3.51% (inactive)
9,CCC(CNc1cc(OC)cc2cccnc12)NC1CCCCC1 (centres undefined),9.75% (inactive)
10,CCCCN(C)C1=CC2=CC(=C(C#N)C#N)CCC2CC1 (centres undefined),-13% (inactive)
11,Cc1ccc(S(=O)(=O)N2CCN(C(=O)Cn3cnc4c3c(=O)n(C)c(=O)n4C)CC2)cc1C,20.7% (inactive)
12,COc1ccc(C)cc1NC(=O)NNC(=O)c1cc2ccccc2cc1O,16.4% (inactive)
13,Cc1ccc(NS(=O)(=O)c2ccc3c(c2)C(=O)c2ccccc2C3=O)c(C)c1,24.5% (inactive)
14,Cn1c(=O)cc2c3c(c(N4CCCCC4)ccc31)C(=O)c1ccccc1-2,24.1% (inactive)
15,COc1ccc(Br)cc1CNc1ccc(O)cc1,9.35% (inactive)
16,Oc1[nH]c2ccccc2c1N=Nc1ncnc2c1oc1ccccc12,35% (active)
17,O=C(CSc1nnc(SCc2ccccc2Cl)s1)N/N=C/c1c[nH]c2ccccc12,19.3% (inactive)
18,O=C(c1ccc2oc(CCCc3ccccc3)nc2c1)N1CCCC(CCCO)C1 (centres undefined),23.5% (inactive)
19,COc1ccc(N/N=C(\C=N\O)C(=O)c2ccc(OC)cc2)cc1,58.9% (active)
